This passage reports outcome, Potency and max response results from PubChem BioAssay (NCATS).

Several values for one entry are separate records, joined by “and”; a condition that tells them apart may be missing. Identical values can stand only once. Results filed as inconclusive are left out. Where a call stands in place of a potency, no number is given. A number with no mark means an inactive call. Activity calls are given as the source filed them. The call rests on the fitted dose curve; in most records, active means well fitted curve in the direction sought with a large enough effect in the repeat runs; inconclusive means weak or mixed curves; inactive means no such curve, though single readings can be large; an effect the other way counts as inactive or inconclusive.

A short description of the first test: qHTS assay for small molecule agonists of the antioxidant response element (ARE) signaling pathway measured by Nrf2-dependant transcriptional activity (AID 720636). Particulars: ARE-luc HepG2, Nrf2 luciferase reporter, 16 h; series mostly up to 92.4 µM. An outline of the steps: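 We exposed ARE-luc HepG2 cells, seeded in assay medium with 1% dialyzed FBS and allowed 6 hr to adhere, to test compounds overnight (16 hr, 37 C) before measuring luciferase with ONE-Glo.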
As to `O=[N+]([O-])c1ccc(NCCO)c(OCCO)c1`, the compound was classed as inactive.

For `ClC/C=C/CCl`, the compound was classed as inactive.

Turning to `Cc1cscn1`, the compound was called inactive.

As for `CCCCCCCN`, the compound was called inactive.

`CC(C)(O)CCC(C)(C)O`: the compound was classed as inactive.

For `Nc1cccc(S(=O)(=O)O)c1`, the call was inactive.

Consider `O=Cc1c(Cl)cccc1Cl`, for which the compound was classed as inactive.

On to `COC(=O)CCCC(=O)OC`, for which the compound was called inactive.

Turning to `O=c1[nH][nH]c(=O)c2cc([N+](=O)[O-])ccc12`, the compound was called inactive.

Take `Nc1ccc([N+](=O)[O-])c(N)c1`: the outcome was inactive.

`Nc1cccc(N)c1`: the call was inactive.

Take `CSc1ccc(C=O)cc1`: the compound was classed as inactive.

With `Cc1ccc([N+](=O)[O-])c(N)c1`, the outcome was inactive.

As for `C=CCCCC`, the call was inactive.

For the compound `C=CC(=O)NC(C)C`, the compound was classed as inactive.

`C/C(C=O)=C/c1ccccc1`: the compound was called inactive.

`CCCCCCCCN`: the outcome was inactive.

For the compound `C=CCCC`, the compound was called inactive.

On to `C=CCCCCCC`, for which the call was inactive.

In the case of `Cc1ccccc1C=O`, the compound was classed as inactive.

Regarding `Cc1c(N)cccc1N`, the call was inactive.

For `CC(=C/C=C/C(C)=C/C=C/C=C(C)/C=C/C=C(C)/C=C/C(=O)O)/C=C/C(=O)O`, the result was inactive.

`Fc1ccccc1`: the compound was called inactive.

As for `NC(=S)NNC(N)=S`, the outcome was inactive.

Take `CCNc1cc(O)ccc1C`: the compound was called inactive.

Consider `Cc1ccc(C#N)cc1`, for which the outcome was inactive.

On to `c1ccc2n[nH]nc2c1`, for which the call was inactive.

Take `Nc1cccc2c(=O)[nH][nH]c(=O)c12`: the outcome was inactive.

For `Cc1c(N)cccc1[N+](=O)[O-]`, the outcome was inactive.

In the case of `O=C1OC(=O)c2c(Br)c(Br)c(Br)c(Br)c21`, the outcome was inactive.

In the case of `CCCCC/C=C/C=C/C=O`, the compound was called inactive.

As to `O=Cc1cccc(Br)c1`, the call was inactive.

As to `O=Cc1ccc(CO)o1`, the outcome was inactive.

`C=CCn1c(=O)n(CC=C)c(=O)n(CC=C)c1=O`: the compound was called inactive.

As to `CCCCCCCCCCCCC1CO1` (configuration not stated), the result was inactive.

Turning to `Cc1ccc(C(=O)O)cc1`, the result was inactive.

The nature of a further test: qHTS assay for small molecule antagonists of the retinoid-related orphan receptor gamma (ROR-gamma) signaling pathway - cell viability counter screen (AID 720652).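 Further: compound exposure lasted 16 hr before ATP read.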 Further: potency means the concentration at half of the fitted maximal effect. Particulars: RORgamma reporter cell line viability counter screen; series mostly up to 92.2 µM. An outline of the steps:
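ATP-based viability readout in the ROR-gamma reporter CHO cells after 16 hr compound exposure under doxycycline induction.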
On to `O=[N+]([O-])c1ccc(NCCO)c(OCCO)c1`, for which the Potency entry was “inactive”.

On to `ClC/C=C/CCl`, for which the Potency result is “inactive”.

For `Cc1cscn1`, the Potency result was “inactive”.

As for `CCCCCCCN`, the Potency result is “inactive”.

As for `CC(C)(O)CCC(C)(C)O`, the Potency entry was “inactive”.

Take `Nc1cccc(S(=O)(=O)O)c1`: the Potency entry was “inactive”.

`O=Cc1c(Cl)cccc1Cl`: the Potency result is “inactive”.

Take `Oc1c(Cl)ccc(Cl)c1Cl`: the Potency entry was “inactive”.

As to `COC(=O)CCCC(=O)OC`, the Potency result is “inactive”.

With `O=c1[nH][nH]c(=O)c2cc([N+](=O)[O-])ccc12`, the Potency entry was “inactive”.

With `C=Cc1ccccn1`, the Potency result is “inactive”.

Turning to `Nc1ccc([N+](=O)[O-])c(N)c1`, the Potency result is “inactive”.

For `Nc1cccc(N)c1`, the Potency result is “inactive”.

On to `CSc1ccc(C=O)cc1`, for which the Potency entry was “inactive”.

In the case of `COc1ccc(N)c(OC)c1`, the Potency entry is “inactive”.

Consider `C=CCCCC`, for which the Potency result is “inactive”.

For the compound `C=CC(=O)NC(C)C`, the Potency entry is “inactive”.

As for `C/C(C=O)=C/c1ccccc1`, the Potency result was “inactive”.

With `CCCCCCCCN`, the Potency entry is “inactive”.

On to `C=CCCC`, for which the Potency result was “inactive”.

In the case of `C=CCCCCCC`, the Potency entry is “inactive”.

With `Cc1ccccc1C=O`, the Potency result is “inactive”.

With `CCN(CC)c1cccc(O)c1`, the Potency entry is “inactive”.

For the compound `CC(=C/C=C/C(C)=C/C=C/C=C(C)/C=C/C=C(C)/C=C/C(=O)O)/C=C/C(=O)O`, the Potency entry is “inactive”.

In the case of `Fc1ccccc1`, the Potency entry is “inactive”.

On to `NC(=S)NNC(N)=S`, for which the Potency result is “inactive”.

With `Cc1ccc(C#N)cc1`, the Potency result is “inactive”.

Regarding `c1ccc2n[nH]nc2c1`, the Potency result was “inactive”.

Consider `Cc1c(N)cccc1[N+](=O)[O-]`, for which the Potency entry was “inactive”.

As for `O=C1OC(=O)c2c(Br)c(Br)c(Br)c(Br)c21`, the Potency entry was “inactive”.

For the compound `CCCCC/C=C/C=C/C=O`, the Potency was 23.7 µM (active).

As for `C=CCn1c(=O)n(CC=C)c(=O)n(CC=C)c1=O`, the Potency entry is “inactive”.

As to `CCCCCCCCCCCCC1CO1` (configuration not stated), the Potency entry was “inactive”.

For the compound `Cc1ccc(C(=O)O)cc1`, the Potency entry is “inactive”.

Another test is described as follows: qHTS assay for small molecule agonists of the antioxidant response element (ARE) signaling pathway measured by Nrf2-dependant transcriptional activity - cell viability counter screen (AID 720653). Particulars: ARE-bla HepG2 viability, CellTiter-Glo ATP luminescence, 16 h; stronger effect = lower value. In outline:
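ARE-bla HepG2 cells treated with compounds for 16 h at 37C; this counter screen measures viability as intracellular ATP by CellTiter-Glo luminescence after 30 min at room temperature.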
Regarding `O=[N+]([O-])c1ccc(NCCO)c(OCCO)c1`, the max response is 6.98%.

Regarding `Cc1cscn1`, the max response was 0.707%.

Consider `CCCCCCCN`, for which the max response was -1.43%.

As to `CC(C)(O)CCC(C)(C)O`, the max response was -2.27%.

For the compound `Nc1cccc(S(=O)(=O)O)c1`, the max response is 8.17%.

As for `O=Cc1c(Cl)cccc1Cl`, the max response is 11.9%.

For `Oc1c(Cl)ccc(Cl)c1Cl`, the max response was 0.617%.

As for `COC(=O)CCCC(=O)OC`, the max response was 4.37%.

As for `O=c1[nH][nH]c(=O)c2cc([N+](=O)[O-])ccc12`, the max response was 5.62%.

With `C=Cc1ccccn1`, the max response is -6.91%.

`Nc1ccc([N+](=O)[O-])c(N)c1`: the max response is -4.59%.

As for `Nc1cccc(N)c1`, the max response was -7.64%.

Consider `CSc1ccc(C=O)cc1`, for which the max response is -8.76%.

Regarding `Cc1ccc([N+](=O)[O-])c(N)c1`, the max response is 6.11%.

Turning to `COc1ccc(N)c(OC)c1`, the max response is 4.1%.

For `C/C(C=O)=C/c1ccccc1`, the max response is -7.12%.

In the case of `CCCCCCCCN`, the max response was 1.34%.

Take `C=CCCCCCC`: the max response is -7.1%.

`CCN(CC)c1cccc(O)c1`: the max response is 5.34%.

Take `Cc1c(N)cccc1N`: the max response was 1.04%.

Take `Fc1ccccc1`: the max response was 8.77%.

As to `NC(=S)NNC(N)=S`, the max response is 1.26% and -5.12%.

`CCNc1cc(O)ccc1C`: the max response was 9.97%.

For the compound `Cc1ccc(C#N)cc1`, the max response is 4.38%.

Turning to `c1ccc2n[nH]nc2c1`, the max response is 3.37%.

With `Cc1c(N)cccc1[N+](=O)[O-]`, the max response is 12.6%.

On to `O=C1OC(=O)c2c(Br)c(Br)c(Br)c(Br)c21`, for which the max response was -8.33% and -1.37%.

With `O=Cc1cccc(Br)c1`, the max response was 0.536%.

With `O=Cc1ccc(CO)o1`, the max response is -0.711%.

On to `C=CCn1c(=O)n(CC=C)c(=O)n(CC=C)c1=O`, for which the max response is -13.5%.

For the compound `CCCCCCCCCCCCC1CO1` (configuration not stated), the max response was 1.04%.

Consider `Cc1ccc(C(=O)O)cc1`, for which the max response was 8.21%.
